# In the supplement of paper PMC8728848:
# The entries come from a sample that favours the strongest signals as a whole.
# B1: Epa12 (Candida glabrata) (protein)
# chain: MGSSHHHHHHSSGLVPRGSHMLEPDNSLQIFDSFLSNPSKYPLGCSPKITNPKKGLSMELYSYPYRKKGSHPCWDPAYLDPNFPRVGYKKNKLIARVDGVSGDINFNFHPKRQCTPIADYLPPNFNYNEPITTTNFTMLLYGYFKPKVTGLHTFDISADDLLFMNFGAGNAFDCCRRDSTADTFGNYVAWAIWGRRIVRNKLTVRLDKGIYYPLRLFFNNRDYYGQMRLTFKTEHGSERITDFSDYFFSVDDTSEGCPGLITYESECADVKSSTVLETDYITIQAEKE
# How the values were obtained:
# Experiment in all cases: glycan array binding signal (z-score within array); higher = stronger binding
# Conditions in all cases: glycan notation: IUPAC condensed, linker removed
# [1] = target: Gal(b1-4)GlcNAc(b1-3)[Gal(b1-4)GlcNAc(b1-6)]Gal(b1-4)GlcNAc
# Method in brief: (§1)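 The binding signal is a Z-score computed within each array. Data were drawn from 3228 arrays in the Consortium for Functional Glycomics database, restricted to those with a known protein sequence. Scores were averaged over arrays of the same protein sequence at different concentrations or buffers, and over linkers, and negative values can be taken as non-binding.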
# Gal3S(b1-4)Glc6S = target: Gal3S(b1-4)Glc6S
# Method in brief: as §1
# Gal6S(b1-3)GlcNAc6S = target: Gal6S(b1-3)GlcNAc6S
# Method in brief: as §1
# Gal6S(b1-4)Glc6S = target: Gal6S(b1-4)Glc6S
# Method in brief: as §1
# Gal6S(b1-4)GlcNAc = target: Gal6S(b1-4)GlcNAc
# Method in brief: as §1
# Gal6S(b1-4)GlcNAc6S = target: Gal6S(b1-4)GlcNAc6S
# Method in brief: as §1
# GalNAc(b1-6)GalNAc = target: GalNAc(b1-6)GalNAc
# Method in brief: as §1
# [2] = target: GlcNAc(a1-4)Gal(b1-3)GlcNAc
# Method in brief: as §1
# [3] = target: GlcNAc(b1-2)[GlcNAc(b1-6)]Man(a1-6)[GlcNAc(b1-2)Man(a1-3)]Man(b1-4)GlcNAc(b1-4)GlcNAc
# Method in brief: as §1
# GlcNAc(b1-3)Fuc = target: GlcNAc(b1-3)Fuc
# Method in brief: as §1
# [4] = target: GlcNAc(b1-3)Gal(b1-4)GlcNAc(b1-3)GalNAc
# Method in brief: as §1
# [5] = target: GlcNAc(b1-3)Gal(b1-4)GlcNAc(b1-3)[GlcNAc(b1-3)Gal(b1-4)GlcNAc(b1-3)]GalNAc
# Method in brief: as §1
# [6] = target: GlcNAc(b1-3)Gal(b1-4)GlcNAc(b1-6)[Gal(b1-3)]GalNAc
# Method in brief: as §1
# GlcNAc(b1-4)GlcNAc = target: GlcNAc(b1-4)GlcNAc
# Method in brief: as §1
# [7] = target: GlcNAc(b1-4)GlcNAc(b1-4)GlcNAc(b1-4)GlcNAc(b1-4)GlcNAc
# Method in brief: as §1
# Kdn(a2-6)Gal(b1-4)GlcNAc = target: Kdn(a2-6)Gal(b1-4)GlcNAc
# Method in brief: as §1
# Man(b1-4)GlcNAc = target: Man(b1-4)GlcNAc
# Method in brief: as §1
# [8] = target: Neu5Ac(a2-3)Gal(b1-3)GlcNAc(b1-2)Man
# Method in brief: as §1
# [9] = target: Neu5Ac(a2-3)Gal(b1-3)[Fuc(a1-4)]GlcNAc(b1-3)Gal(b1-3)[Fuc(a1-4)]GlcNAc
# Method in brief: as §1
# [10] = target: Neu5Ac(a2-3)Gal(b1-3)[Neu5Ac(a2-6)]GalNAc
# Method in brief: as §1
# [11] = target: Neu5Ac(a2-3)Gal(b1-4)GlcNAc
# Method in brief: as §1
# [12] = target: Neu5Ac(a2-3)Gal(b1-4)GlcNAc(b1-3)Gal(b1-4)GlcNAc(b1-3)Gal(b1-4)GlcNAc(b1-2)Man(a1-3)[Neu5Ac(a2-3)Gal(b1-4)GlcNAc(b1-3)Gal(b1-4)GlcNAc(b1-3)Gal(b1-4)GlcNAc(b1-2)Man(a1-6)]GalNAc
# Method in brief: as §1
# [13] = target: Neu5Ac(a2-3)Gal(b1-4)[Fuc(a1-3)]GlcNAc(b1-3)Gal(b1-4)GlcNAc
# Method in brief: as §1
# [14] = target: Neu5Ac(a2-3)Gal(b1-4)[Fuc(a1-3)]GlcNAc(b1-6)[Gal(b1-3)]GalNAc
# Method in brief: as §1
# [15] = target: Neu5Ac(a2-3)[GalNAc(b1-4)]Gal(b1-4)Glc
# Method in brief: as §1
# [16] = target: Neu5Ac(a2-6)GalNAc(b1-4)GlcNAc6S
# Method in brief: as §1
# Neu5Gc(a2-6)GalNAc = target: Neu5Gc(a2-6)GalNAc
# Method in brief: as §1
binder,measurement,setting,value
B1,glycan array binding signal (z-score),[1],-0.194
same,glycan array binding signal (z-score),Gal3S(b1-4)Glc6S,-0.255
same,glycan array binding signal (z-score),Gal6S(b1-3)GlcNAc6S,3.83
same,glycan array binding signal (z-score),Gal6S(b1-4)Glc6S,7.51
same,glycan array binding signal (z-score),Gal6S(b1-4)GlcNAc,1.98
same,glycan array binding signal (z-score),Gal6S(b1-4)GlcNAc6S,8.69
same,glycan array binding signal (z-score),GalNAc(b1-6)GalNAc,-0.347
same,glycan array binding signal (z-score),[2],-0.483
same,glycan array binding signal (z-score),[3],-0.332
same,glycan array binding signal (z-score),GlcNAc(b1-3)Fuc,-0.36
same,glycan array binding signal (z-score),[4],-0.307
same,glycan array binding signal (z-score),[5],-0.348
same,glycan array binding signal (z-score),[6],-0.32
same,glycan array binding signal (z-score),GlcNAc(b1-4)GlcNAc,-0.359
same,glycan array binding signal (z-score),[7],-0.032
same,glycan array binding signal (z-score),Kdn(a2-6)Gal(b1-4)GlcNAc,-0.005
same,glycan array binding signal (z-score),Man(b1-4)GlcNAc,-0.301
same,glycan array binding signal (z-score),[8],-0.336
same,glycan array binding signal (z-score),[9],-0.342
same,glycan array binding signal (z-score),[10],-0.335
same,glycan array binding signal (z-score),[11],-0.321
same,glycan array binding signal (z-score),[12],-0.239
same,glycan array binding signal (z-score),[13],-0.251
same,glycan array binding signal (z-score),[14],-0.245
same,glycan array binding signal (z-score),[15],-0.34
same,glycan array binding signal (z-score),[16],-0.36
same,glycan array binding signal (z-score),Neu5Gc(a2-6)GalNAc,-0.309
